# Inconclusive results are not listed. Where a call stands in place of a potency, no number is given. Calls of active or inactive are those of the source. The call rests on the fitted dose curve; in most records, active means well fitted curve in the direction sought with a large enough effect in the repeat runs; inconclusive means weak or mixed curves; inactive means no such curve, though single readings can be large; an effect the other way counts as inactive or inconclusive.
# Assay: A CellTox Green Cytotoxicity Assay to monitor cytotoxicity in HepG2 cells - 32 hour (AID 1224883); further: nearly all actives have a fitted effect of over 50% in size; further: potency means the concentration at half of the fitted maximal effect
# Details: CellTox Green fluorescence; series mostly up to 76.8 µM
# Summary of the method: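 Cells and non-lytic dye reagent are dispensed together (600 HepG2 cells/well) and incubated 5 h before DMSO compound transfer. Kinetic fluorescence is then recorded in the same wells during 40 h at 37 C.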
row,SMILES,Potency
1,O=Cc1ccc(F)c(Br)c1,inactive
2,Cc1ncc(CO)c(CN)c1O,inactive
3,N#CSCC(=O)O,inactive
4,CCN[C@H]1CN(CCCOC)S(=O)(=O)c2sc(S(N)(=O)=O)cc21,inactive
5,Cc1ccc(C=O)s1,38.9 µM (active)
6,COC(=O)C(C)O (stereo not given),inactive
7,CCOC(=O)NCCC[Si](OCC)(OCC)OCC,inactive
8,OCc1ccccc1O,inactive
9,CCN(CC)C(=O)N(CC)CC,inactive
10,O=C1CCCc2ccccc21,inactive
11,COc1ccccc1N1CCN(CCCNc2cc(=O)n(C)c(=O)n2C)CC1,inactive
12,CC(=O)O[C@H]1CC[C@@]2(C)C(=CC[C@@H]3[C@@H]2CC[C@]2(C)C(C(C)=O)=CC[C@@H]32)C1,inactive
13,Cn1cnc2c(F)c(Nc3ccc(Br)cc3Cl)c(C(=O)NOCCO)cc21,0.0379 µM (active)
14,ClC(Cl)Cl,inactive
15,CCN(CC)CC1CCCCN1CC(=O)N1c2ccccc2C(=O)Nc2cccnc21 (stereo not given),inactive
16,CCCCCCC,inactive
17,CCOC(=O)C1CC(=O)C(=C(O)C2CC2)C(=O)C1 (stereo not given),inactive
18,CC(=O)Nc1ccc(C)c(Cl)c1,inactive
19,CCOC(=O)C(Br)c1ccccc1 (stereo not given),inactive
20,CCCC(CCC)(C(=O)OCC)C(=O)OCC,inactive
21,CCC/C=C/CO,inactive
22,OC[C@H]1O[C@@H](O[C@H]2[C@H](O)[C@@H](O)[C@H](O)O[C@@H]2CO)[C@H](O)[C@@H](O)[C@H]1O,inactive
23,CC(C)S,inactive
24,CN(C)Cc1ccccc1,inactive
25,O=c1[nH]cnc2c1ncn2[C@@H]1O[C@H](CO)[C@@H](O)[C@H]1O,inactive

# Assay: A CellTox Green Cytotoxicity Assay to monitor cytotoxicity in HEK293 cells - 8 hour (AID 1224884); further: nearly all actives have a fitted effect of over 35% in size; further: potency means the concentration at half of the fitted maximal effect
# Details: CellTox Green fluorescence; series mostly up to 76.8 µM
# Summary of the method: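 Cells (HEK293, 600/well) and dye reagent are dispensed together. After 5 h at 37 C, 23 nL compound is pinned in. Plates stay at 37 C for 40 h with fluorescence read at 0h, 8h, 16h, 24h, 32h and 40h.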
row,SMILES,Potency
1,CN1CCC[C@@H]1Cc1c[nH]c2ccc(CCS(=O)(=O)c3ccccc3)cc12,inactive
2,O=Cc1ccc(F)c(Br)c1,inactive
3,Cc1ncc(CO)c(CN)c1O,inactive
4,N#CSCC(=O)O,inactive
5,CCCN(CCC)C(=O)C(CCC(=O)O)NC(=O)c1ccccc1 (stereo not given),inactive
6,CCN[C@H]1CN(CCCOC)S(=O)(=O)c2sc(S(N)(=O)=O)cc21,inactive
7,Cc1ccc(C=O)s1,43.6 µM (active)
8,COC(=O)C(C)O (stereo not given),inactive
9,CCOC(=O)NCCC[Si](OCC)(OCC)OCC,inactive
10,OCc1ccccc1O,inactive
11,O=C(C(Cl)Cl)N1CCOC12CCCCC2,inactive
12,CCN(CC)C(=O)N(CC)CC,inactive
13,O=C1CCCc2ccccc21,inactive
14,COc1ccccc1N1CCN(CCCNc2cc(=O)n(C)c(=O)n2C)CC1,inactive
15,CC(=O)O[C@H]1CC[C@@]2(C)C(=CC[C@@H]3[C@@H]2CC[C@]2(C)C(C(C)=O)=CC[C@@H]32)C1,inactive
16,FC(F)(F)C(F)(F)C(F)(F)C(F)(F)C(F)(F)C(F)(F)C(F)(F)C(F)(F)Br,inactive
17,Cn1cnc2c(F)c(Nc3ccc(Br)cc3Cl)c(C(=O)NOCCO)cc21,inactive
18,ClC(Cl)Cl,inactive

row,SMILES,Potency
1,CCCOc1ccc2c(c1)CC[C@@H]1[C@@H]2CC[C@]2(C)C(OC)CC[C@@H]12 (stereo not given in full),inactive
2,CCN(CC)CC1CCCCN1CC(=O)N1c2ccccc2C(=O)Nc2cccnc21 (stereo not given),inactive
3,O=C(Cl)c1cccc([N+](=O)[O-])c1,inactive
4,Cc1cc(NS(=O)(=O)c2ccc(N)cc2)nc(C)n1,inactive
5,CC(=O)Nc1ccc(C)c(Cl)c1,inactive
6,CCCCCCCCc1ccc(S(=O)(=O)O)cc1,inactive
7,CCOC(=O)C(Br)c1ccccc1 (stereo not given),inactive
8,CCOc1ccc2nc(N)sc2c1,inactive
9,CCCC(CCC)(C(=O)OCC)C(=O)OCC,inactive
10,CCC/C=C/CO,inactive
11,CC(=O)OC(C)OC(C)=O,inactive
12,OC[C@H]1O[C@@H](O[C@H]2[C@H](O)[C@@H](O)[C@H](O)O[C@@H]2CO)[C@H](O)[C@@H](O)[C@H]1O,inactive
13,CC(C)S,inactive
14,CCC1(C)NC(=O)NC1=O (stereo not given),inactive
15,CCN(CC)CCNC(=O)COc1ccc(Cl)cc1,inactive
16,CN(C)Cc1ccccc1,inactive
17,COc1ccc(S(=O)(=O)Nc2nnc(CC(C)C)s2)cc1,inactive
18,O=c1[nH]cnc2c1ncn2[C@@H]1O[C@H](CO)[C@@H](O)[C@H]1O,inactive

# Assay: qHTS RealTime-Glo MT Cell Viability Assay in HepG2 cells - 16 hour (AID 1224885); further: nearly all actives have a fitted effect of over 50% in size
# Details: RealTime-Glo luminescence; series mostly up to 76.8 µM
# Summary of the method: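 Cells + NanoLuc/prosubstrate dispensed (600 cells/well) → 5 h at 37 C/5% CO2 → compounds in DMSO transferred → 40 h incubation at 37 C, luminescence read at 0, 8, 16, 24, 32, 40 h.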
row,SMILES,outcome
1,CN1CCC[C@@H]1Cc1c[nH]c2ccc(CCS(=O)(=O)c3ccccc3)cc12,inactive
2,O=Cc1ccc(F)c(Br)c1,inactive
3,Cc1ncc(CO)c(CN)c1O,inactive
4,N#CSCC(=O)O,inactive
5,CCCN(CCC)C(=O)C(CCC(=O)O)NC(=O)c1ccccc1 (stereo not given),inactive
6,CCN[C@H]1CN(CCCOC)S(=O)(=O)c2sc(S(N)(=O)=O)cc21,inactive
7,Cc1ccc(C=O)s1,inactive
8,COC(=O)C(C)O (stereo not given),inactive
9,CCOC(=O)NCCC[Si](OCC)(OCC)OCC,inactive
10,OCc1ccccc1O,inactive
11,O=C(C(Cl)Cl)N1CCOC12CCCCC2,inactive
12,CCN(CC)C(=O)N(CC)CC,inactive
13,O=C1CCCc2ccccc21,inactive
14,COc1ccccc1N1CCN(CCCNc2cc(=O)n(C)c(=O)n2C)CC1,inactive
15,CC(=O)O[C@H]1CC[C@@]2(C)C(=CC[C@@H]3[C@@H]2CC[C@]2(C)C(C(C)=O)=CC[C@@H]32)C1,inactive
16,FC(F)(F)C(F)(F)C(F)(F)C(F)(F)C(F)(F)C(F)(F)C(F)(F)C(F)(F)Br,inactive
17,Cn1cnc2c(F)c(Nc3ccc(Br)cc3Cl)c(C(=O)NOCCO)cc21,inactive
18,ClC(Cl)Cl,inactive
19,CCCOc1ccc2c(c1)CC[C@@H]1[C@@H]2CC[C@]2(C)C(OC)CC[C@@H]12 (stereo not given in full),inactive
20,CCN(CC)CC1CCCCN1CC(=O)N1c2ccccc2C(=O)Nc2cccnc21 (stereo not given),inactive

row,SMILES,outcome
1,O=C(Cl)c1cccc([N+](=O)[O-])c1,inactive
2,Cc1cc(NS(=O)(=O)c2ccc(N)cc2)nc(C)n1,inactive
3,CCCCCCC,inactive
4,CCOC(=O)C1CC(=O)C(=C(O)C2CC2)C(=O)C1 (stereo not given),inactive
5,CC(=O)Nc1ccc(C)c(Cl)c1,inactive
6,CCCCCCCCc1ccc(S(=O)(=O)O)cc1,inactive
7,CCOC(=O)C(Br)c1ccccc1 (stereo not given),inactive
8,CCOc1ccc2nc(N)sc2c1,inactive
9,CCCC(CCC)(C(=O)OCC)C(=O)OCC,inactive
10,CCC/C=C/CO,inactive
11,CC(=O)OC(C)OC(C)=O,inactive
12,OC[C@H]1O[C@@H](O[C@H]2[C@H](O)[C@@H](O)[C@H](O)O[C@@H]2CO)[C@H](O)[C@@H](O)[C@H]1O,inactive
13,CC(C)S,inactive
14,Clc1cccc(-c2cc(Cl)cc(Cl)c2)c1,inactive
15,CCC1(C)NC(=O)NC1=O (stereo not given),inactive
16,CCN(CC)CCNC(=O)COc1ccc(Cl)cc1,inactive
17,CN(C)Cc1ccccc1,inactive
18,COc1ccc(S(=O)(=O)Nc2nnc(CC(C)C)s2)cc1,inactive
19,O=c1[nH]cnc2c1ncn2[C@@H]1O[C@H](CO)[C@@H](O)[C@H]1O,inactive
